Results published in PubChem BioAssay (NCATS).
Results filed as inconclusive are left out. A number with no mark means an inactive call. The source made the active and inactive calls. Calls follow the shape of the dose curve; as a rule, active = well fitted curve in the direction sought with a large enough effect; inconclusive = small, poorly fitted or top-dose-only effect, or another doubt; inactive = no such curve, though single readings can be large; an effect the other way counts as inactive or inconclusive.

Assays:
[1] = Primary redox qHTS assay for identification of artifact compounds. (AID 1845223)
Summary of the method: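 Redox-cycling detection via DTT (250 uM final) oxidation coupled to Amplex Red (25 uM)/HRP (250 mU/mL) in HBSS. 15 min preincubation plus 30 min after DTT, room temperature. Ex/Em 525/598 nm; 4-parameter Hill fit against DMSO and 10 uM DA3003.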

[2] = Quantitative High-Throughput drug screen in 47 multiple myeloma cell lines against the NCATS MIPE library collection: FR4_PLB cell viability assay (AID 1918924; also: nearly all actives have a fitted effect of over 35% in size; also: potency is read from the fitted curve at half-maximal effect)
Summary of the method: (§1)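 qHTS of the MIPE 4.0 collection: 500 myeloma cells/well, 48 h drug exposure at 37C in 5% CO2, then CellTiter-Glo for 5 min at room temperature before luminescence reading.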

[3] = Quantitative High-Throughput drug screen in 47 multiple myeloma cell lines against the NCATS MIPE library collection: Delta47_JCRB cell viability assay (AID 1918925; also: nearly all actives have a fitted effect of over 45% in size; also: potency is read from the fitted curve at half-maximal effect)
Summary of the method: as §1

[4] = Quantitative High-Throughput drug screen in 47 multiple myeloma cell lines against the NCATS MIPE library collection: EJM_DSMZ cell viability assay (AID 1918926; also: nearly all actives have a fitted effect of over 30% in size; also: potency is read from the fitted curve at half-maximal effect)
Summary of the method: as §1

[5] = Quantitative High-Throughput drug screen in 47 multiple myeloma cell lines against the NCATS MIPE library collection: AMO1_DSMZ cell viability assay (AID 1918927; also: nearly all actives have a fitted effect of over 30% in size; also: potency is read from the fitted curve at half-maximal effect)
Summary of the method: as §1

[6] = Quantitative High-Throughput drug screen in 47 multiple myeloma cell lines against the NCATS MIPE library collection: ARP1_JJKsccF8 cell viability assay (AID 1918928; also: potency is read from the fitted curve at half-maximal effect; nearly all actives have a fitted effect of over 40% in size)
Summary of the method: (§2)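 500 cells/well; MIPE 4.0 library pinned in; 48 h, 37 °C, 5% CO2; CellTiter-Glo ATP luminescence. Controls: DMSO = 100% viability, medium only = 0%.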

[7] = Quantitative High-Throughput drug screen in 47 multiple myeloma cell lines against the NCATS MIPE library collection: KMM1_JCRB cell viability assay (AID 1918960); also: nearly all actives have a fitted effect of over 30% in size; also: potency is read from the fitted curve at half-maximal effect
Summary of the method: as §2

[8] = Quantitative High-Throughput drug screen in 47 multiple myeloma cell lines against the NCATS MIPE library collection: Karpas417_ECACC cell viability assay (AID 1918961); details: Karpas417 myeloma viability, CellTiter-Glo ATP luminescence, 48 h; viability (% of DMSO): at 45.8 µM (top of the series); also: potency is read from the fitted curve at half-maximal effect
Summary of the method: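 Luminescent ATP measurement with CellTiter-Glo gives viability, scaled between DMSO-only wells (100%) and media-only wells (0%). Cells, 500 per well, faced library compounds for 48 hours at 37C.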

[9] = Quantitative High-Throughput drug screen in 47 multiple myeloma cell lines against the NCATS MIPE library collection: ARD_JJKsccE7 cell viability assay (AID 1918929; also: potency is read from the fitted curve at half-maximal effect)
Summary of the method: as §1

[10] = Quantitative High-Throughput drug screen in 47 multiple myeloma cell lines against the NCATS MIPE library collection: Karpas620_DSMZ cell viability assay (AID 1918959); also: nearly all actives have a fitted effect of over 30% in size; also: potency is read from the fitted curve at half-maximal effect
Summary of the method: as §1

Question: What does the source list for `Cc1nc(N)ncc1-c1nc(N2CCOCC2)c2sc(C(C)(C)O)cc2n1`?
Answer: Potency [1]: inactive; Potency [2]: 8330 nM (active); Potency [3]: 235 nM (active); Potency [4]: 1480 nM (active); Potency [5]: 1320 nM (active); Potency [6]: 105 nM (active); Potency [7]: 332 nM (active)

Question: With `Cc1nc(Nc2n[nH]c3c2CN(C(=O)N[C@H](CN(C)C)c2ccccc2)C3(C)C)c2sccc2n1` as the molecule, how does the Potency [1] read?
Answer: inactive

Question: What about the Potency [2] of the same molecule?
Answer: 833 nM (active)

Question: What about the Potency [3] of the same molecule?
Answer: 33.2 nM (active)

Question: What about the Potency [4] of the same molecule?
Answer: 1480 nM (active)

Question: What about the Potency [5] of the same molecule?
Answer: 74.3 nM (active)

Question: And the Potency [6]?
Answer: 469 nM (active)

Question: And the Potency [7]?
Answer: 105 nM (active)

Question: Which results are given for `Cc1ccc(NC(=O)C2(c3ccc4c(c3)OC(F)(F)O4)CC2)nc1-c1cccc(C(=O)O)c1`?
Answer: Potency [1]: inactive; Potency [2]: 46.9 nM (active); Potency [3]: 52.6 nM (active); Potency [4]: 83.3 nM (active); Potency [5]: 52.6 nM (active); Potency [6]: 26.4 nM (active); Potency [8]: 46.9 nM (active)

Question: What does the source list for `Cc1cnc(Nc2ccc(F)cc2Cl)nc1-c1c[nH]c(C(=O)N[C@H](CO)c2cccc(Cl)c2)c1`?
Answer: Potency [1]: inactive; Potency [2]: 29600 nM (active); Potency [3]: 7430 nM (active); Potency [5]: 4180 nM (active); Potency [6]: 23500 nM (active); Potency [9]: 14800 nM (active); Potency [10]: 1050 nM (active); Potency [7]: 7430 nM (active)

Question: Which results are given for `CC[C@@H]1C(=O)N(C)c2cnc(Nc3ccc(C(=O)NC4CCC(N5CCN(CC6CC6)CC5)CC4)cc3OC)nc2N1C(C)C` (stereo partly drawn)?
Answer: Potency [1]: inactive; Potency [2]: 59 nM (active); Potency [3]: 1480 nM (active); Potency [4]: 743 nM (active); Potency [5]: 118 nM (active); Potency [6]: 132 nM (active); Potency [9]: 83.3 nM (active); Potency [7]: 52.6 nM (active); Potency [8]: 3320 nM (active)

Question: Which Potency [1] does the source give for `COc1cc(Nc2ncc(F)c(Nc3ccc4c(n3)N(COP(=O)(O)O)C(=O)C(C)(C)O4)n2)cc(OC)c1OC` here?
Answer: inactive

Question: And the Potency [2]?
Answer: inactive

Question: What about the Potency [3] of the same molecule?
Answer: 5900 nM (active)

Question: What about the Potency [4] of the same molecule?
Answer: 23500 nM (active)

Question: What about the Potency [5] of the same molecule?
Answer: 5260 nM (active)

Question: And the Potency [8]?
Answer: 1050 nM (active)

Question: With `COc1cc(C(=O)N2CCC(N3CCN(C)CC3)CC2)ccc1Nc1ncc2c(n1)N(C)c1ccccc1C(=O)N2C` as the molecule, how does the Potency [1] read?
Answer: inactive

Question: What about the Potency [2] of the same molecule?
Answer: 3720 nM (active)

Question: And the Potency [3]?
Answer: 2640 nM (active)

Question: What about the Potency [5] of the same molecule?
Answer: 2350 nM (active)

Question: What about the Potency [6] of the same molecule?
Answer: 2350 nM (active)

Question: What about the Potency [9] of the same molecule?
Answer: 1660 nM (active)

Question: And the Potency [10]?
Answer: 3320 nM (active)

Question: And the Potency [8]?
Answer: 2090 nM (active)

Question: With `Nc1cc(C(F)(F)F)c(-c2cc(N3CCOCC3)nc(N3CCOCC3)n2)cn1` as the molecule, how does the Potency [1] read?
Answer: inactive

Question: What about the Potency [2] of the same molecule?
Answer: 148 nM (active)

Question: What about the Potency [3] of the same molecule?
Answer: 296 nM (active)

Question: What about the Potency [5] of the same molecule?
Answer: 105 nM (active)

Question: What about the Potency [6] of the same molecule?
Answer: 209 nM (active)

Question: And the Potency [9]?
Answer: 187 nM (active)

Question: And the Potency [10]?
Answer: 235 nM (active)

Question: And the Potency [7]?
Answer: 372 nM (active)

Question: Which results are given for `Nc1ccccc1NC(=O)c1ccc(CNc2nccc(-c3cccnc3)n2)cc1`?
Answer: Potency [1]: inactive; Potency [2]: 935 nM (active); Potency [3]: 166 nM (active); Potency [4]: 3320 nM (active); Potency [5]: 590 nM (active); Potency [6]: 662 nM (active); Potency [7]: 1050 nM (active); Potency [8]: 469 nM (active)

Question: For `CNC(=O)c1ccc(N2C(=S)N(c3cnc(C#N)c(C(F)(F)F)c3)C(=O)C23CCC3)cc1F`, which Potency [1] is on record?
Answer: inactive

Question: What about the Potency [2] of the same molecule?
Answer: 14800 nM (active)

Question: And the Potency [3]?
Answer: 743 nM (active)

Question: What about the Potency [4] of the same molecule?
Answer: 166 nM (active)

Question: What about the Potency [5] of the same molecule?
Answer: 332 nM (active)

Question: What about the Potency [9] of the same molecule?
Answer: 2090 nM (active)

Question: What about the Potency [10] of the same molecule?
Answer: 2350 nM (active)

Question: And the Potency [7]?
Answer: 2090 nM (active)

Question: And the Potency [8]?
Answer: 1050 nM (active)

Question: Which results are given for `CC(C)CC(=O)Nc1n[nH]c2c1CN(C(=O)C1CCN(C)CC1)C2(C)C`?
Answer: Potency [1]: inactive; Potency [2]: 1660 nM (active); Potency [3]: 166 nM (active); Potency [4]: 1660 nM (active); Potency [5]: 1660 nM (active); Potency [6]: 1050 nM (active); Potency [9]: 1320 nM (active); Potency [8]: 526 nM (active)

Question: For `Cc1cc(CN2CCN(c3c(Br)cnc4nc(-c5ccc(N6CCN(C)CC6)cc5)[nH]c34)CC2)no1`, which Potency [1] is on record?
Answer: inactive

Question: What about the Potency [2] of the same molecule?
Answer: 18700 nM (active)

Question: What about the Potency [3] of the same molecule?
Answer: 2640 nM (active)

Question: And the Potency [4]?
Answer: 6620 nM (active)

Question: And the Potency [6]?
Answer: 14800 nM (active)

Question: What about the Potency [7] of the same molecule?
Answer: inactive

Question: And the Potency [8]?
Answer: inactive

Question: Which Potency [1] does the source give for `O=C(Nc1ncc(-c2cc(C(F)F)nn2-c2c(Cl)cccc2Cl)s1)C1CC1` here?
Answer: inactive

Question: What about the Potency [2] of the same molecule?
Answer: 235 nM (active)

Question: And the Potency [3]?
Answer: 332 nM (active)

Question: And the Potency [4]?
Answer: 209 nM (active)

Question: What about the Potency [5] of the same molecule?
Answer: 235 nM (active)

Question: What about the Potency [6] of the same molecule?
Answer: 418 nM (active)

Question: What about the Potency [9] of the same molecule?
Answer: 296 nM (active)

Question: What about the Potency [7] of the same molecule?
Answer: 264 nM (active)

Question: With `O=C(Nc1cc(C(F)(F)F)cc(C(F)(F)F)c1)c1cc(Cl)ccc1O` as the molecule, how does the Potency [1] read?
Answer: inactive

Question: And the Potency [2]?
Answer: 1320 nM (active)

Question: What about the Potency [3] of the same molecule?
Answer: 1870 nM (active)

Question: What about the Potency [4] of the same molecule?
Answer: 1480 nM (active)

Question: And the Potency [5]?
Answer: 235 nM (active)

Question: What about the Potency [6] of the same molecule?
Answer: 1050 nM (active)

Question: What about the Potency [9] of the same molecule?
Answer: 209 nM (active)

Question: What about the Potency [7] of the same molecule?
Answer: 132 nM (active)

Question: What about the Potency [8] of the same molecule?
Answer: 590 nM (active)

Question: With `COc1c(OCCCN2CCOCC2)ccc2c3n(c(=NC(=O)c4cnc(N)nc4)nc12)CCN3` as the molecule, how does the redox activity (% of DA3003) [1] read?
Answer: -6.72% [at 11.5 µM]

Question: And the Potency [2]?
Answer: 2880 nM (active)

Question: And the Potency [3]?
Answer: 182 nM (active)

Question: And the Potency [5]?
Answer: 512 nM (active)

Question: And the Potency [6]?
Answer: 28.8 nM (active)

Question: What about the Potency [9] of the same molecule?
Answer: 14.4 nM (active)

Question: And the Potency [10]?
Answer: 102 nM (active)

Question: What about the Potency [7] of the same molecule?
Answer: 12.9 nM (active)

Question: And the Potency [8]?
Answer: 8.1 nM (active)

Question: Which Potency [1] does the source give for `COc1cc(C)c(Sc2cnc(NC(=O)c3ccc(CNC(C)C(C)C)cc3)s2)cc1C(=O)N1CCN(C(C)=O)CC1` (stereo not drawn) here?
Answer: inactive

Question: What about the Potency [2] of the same molecule?
Answer: 14800 nM (active)

Question: And the Potency [3]?
Answer: 2350 nM (active)

Question: And the Potency [4]?
Answer: 16600 nM (active)

Question: And the Potency [5]?
Answer: inactive

Question: And the Potency [6]?
Answer: 16600 nM (active)

Question: What about the Potency [10] of the same molecule?
Answer: inactive

Question: And the Potency [7]?
Answer: inactive

Question: What does the source list for `COc1cccc(Nc2c(C(N)=O)cnc3c(C)cc(S(=O)(=O)c4cccc(C(=O)N(C)C)c4)cc23)c1`?
Answer: Potency [1]: inactive; Potency [2]: inactive; Potency [3]: inactive; Potency [4]: inactive; Potency [5]: 12900 nM (active); Potency [9]: 12900 nM (active); Potency [7]: 10200 nM (active)
